# Experimental data from PubChem BioAssay AID463 (The Scripps Research Institute Molecular Screening Center, 2006).
# About 710 (1.3%) of roughly 56,000 compounds were called active.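 How the source made its calls: active means inhibition above the mean inhibition of all tested compounds plus 3 SD (cut at about 28% in these data); inactive means the rest.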 The sample as a whole holds a higher share of actives than the screen did.
# Experiment: cytotoxicity toward Jurkat T cells, primary screen, cytotoxicity control, cell-based, Jurkat E6.1, 60K MLSMR library (AID 463)
# Details: Jurkat E6.1 viability, ATP luminescence, 48 h; at 4 µM; stronger effect = higher value
row,Compound,inhibition
1,CCN(CC)S(=O)(=O)c1cccc(C(=O)NCC(=O)OCC(=O)NCc2ccccc2)c1,-5.9% (inactive)
2,O=C(Nc1nc(-c2ccncc2)cs1)C1COc2ccccc2O1 (configuration not stated),7.3% (inactive)
3,O=C1CCC(Cc2ccccc2)N1 (configuration not stated),0.5% (inactive)
4,Nc1nonc1-c1nc2ccccc2n1Cc1ccc(F)cc1,20.3% (inactive)
5,CCC(C)Sc1nnc(-c2c[nH]c3ccccc23)n1CCOC (configuration not stated),6% (inactive)
6,CCCC(=O)Nc1ccc(C(=O)NCCCn2ccnc2)cc1,-15.7% (inactive)
7,O=C1CCCN1CCCNc1ncnc2c1[nH]c1ccccc12,2.2% (inactive)
8,CCn1c(=N)c(S(=O)(=O)c2ccc(F)cc2)cc2c(=O)n3ccccc3nc21,-7% (inactive)
9,O=C(O)Cc1ccc(NC(=O)C2CCCCC2C(=O)O)cc1 (configuration not stated),-4.1% (inactive)
10,COc1ccc(N2C(=O)CN=C2Nc2cccc(C)c2C)cc1OC,-3% (inactive)
11,CCOCCCNC(=O)Cc1cc(=O)[nH]c(=O)[nH]1,-4.5% (inactive)
12,Cc1nnc(N(Cc2ccco2)C(=O)c2ccno2)s1,-0.7% (inactive)
13,CC1(C)CC(=O)C(C=NCCC2=CCCCC2)=C(O)C1,2% (inactive)
14,CCOc1cc(C(=O)N2CCc3cc(OC)c(OC)cc3C2)ccc1OC(F)F,98.3% (active)
15,CCOc1c(OC)cc(C2C(C#N)=C(N)Oc3n[nH]c(-c4ccncc4)c32)cc1OC (configuration not stated),-1.9% (inactive)
16,COc1ccccc1N1CCN(C(=O)CN(Cc2ccc(Cl)cc2)S(C)(=O)=O)CC1,9.3% (inactive)
17,COc1ccc(Br)cc1S(=O)(=O)N1CCN=C1C,2.5% (inactive)
18,Cc1ccccc1Cn1c(=O)[nH]c2ccccc21,5.4% (inactive)
19,O=C1c2ccccc2-c2ncnc3c(N4CCOCC4)cc(N4CCOCC4)c1c23,6.4% (inactive)
20,COC(=O)CSC1=C(C#N)C(c2ccccc2OC)C(C(=O)OC)C(=O)N1 (configuration not stated),5.3% (inactive)
21,Cc1cc(/C=N/n2cnnc2)c(C)n1-c1ccc2ncccc2c1,1% (inactive)
22,Cc1ccccc1C(=O)NCCN=C1NS(=O)(=O)c2ccccc21,3.3% (inactive)
23,Cc1nn(CC(=O)Nc2ccc3c(c2)nc(CN2CCCCC2)n3C)c(=O)c2ccccc12,1.4% (inactive)
24,O=C1CCC(C(=O)Nc2ccc(OC(F)F)cc2)N1 (configuration not stated),0.7% (inactive)
25,CCOc1cc(CN2CCN(C(=O)CC(C)C)CC2)ccc1OC,-0.1% (inactive)

row,Compound,inhibition
1,COC(=O)COc1ccc(S(=O)(=O)Nc2ccc(NC(C)=O)cc2)cc1,-9.6% (inactive)
2,Cc1cc(C)cc(N(CC(=O)Nc2c(C)n(C)n(-c3ccccc3)c2=O)S(C)(=O)=O)c1,-5.2% (inactive)
3,CCc1cc(=O)oc2cc(OCC(=O)N3CCCc4ccccc43)ccc12,-8.4% (inactive)
4,COc1ccc(N2C(=O)C3CCCN3C2c2cccs2)cc1 (configuration not stated),-7.9% (inactive)
5,O=C1N(Cc2ccc3c(c2)OCO3)c2ccccc2C1(O)c1c[nH]c2ccccc12 (configuration not stated),-8.9% (inactive)
6,CC(C)(O)C#Cc1ccc(C(=O)N2CCC(C(N)=O)(N3CCCCC3)CC2)cc1,-6.2% (inactive)
7,Cc1cc(C)nc(NC(=O)Nc2ccccc2C(F)(F)F)n1,45.2% (active)
8,CC(C)Cc1cc(C(=O)NCCc2ccccc2)no1,6% (inactive)
9,c1cnn(-c2cc(N3CCOCC3)ncn2)c1,-0.2% (inactive)
10,COc1ccccc1-n1c(CNC(=O)c2ccccc2)nnc1SCC(=O)Nc1nnc(C)s1,-6.1% (inactive)
11,COc1ccc(C(=O)Nc2ccc3c(c2)OCO3)cc1OC,16.3% (inactive)
12,O=C(Nc1ccc(S(=O)(=O)N2CCCC2)cc1Cl)C1=COCCO1,10.5% (inactive)
13,COc1cccc(N2CCN(C(=O)C3CCCN(S(=O)(=O)c4cnc[nH]4)C3)CC2)c1 (configuration not stated),0.4% (inactive)
14,COc1ccccc1CNC(=O)C1CCN(S(C)(=O)=O)CC1,-5.6% (inactive)
15,CCOC(=O)CCc1c(C)c2ccc(OCc3nn[nH]n3)c(C)c2oc1=O,-2.2% (inactive)
16,CC(C)OCCCNc1ncnc2c1[nH]c1ccc(F)cc12,87.6% (active)
17,Cc1ccc(N(CC(O)CN2CCCC2)S(=O)(=O)c2ccccc2)cc1 (configuration not stated),2.6% (inactive)
18,Cc1ccc(S(=O)(=O)NCc2csc(C)n2)c(C)c1,-3.9% (inactive)
19,Cc1cc(Nc2cccc(C)c2C)n2ncnc2n1,2.2% (inactive)
20,C=C(C)COc1ccc(-c2n[nH]c(C)c2-c2ccccc2)c(O)c1,22.9% (inactive)
21,CN(C)CCCn1c(N)c(C#N)c2nc(C#N)c(C#N)nc21,1.9% (inactive)
22,COC(=O)C(C)n1cnc2c(nnn2-c2cccc(Cl)c2)c1=O (configuration not stated),6% (inactive)
23,COc1ccc(S(=O)(=O)N2CCOCC2)cc1C(=O)Nc1nc2ccccc2s1,-2.5% (inactive)
24,CCN1CCCC1CNc1ncnc2c1[nH]c1ccc(F)cc12 (configuration not stated),3.2% (inactive)
25,CCOC(=O)C1CCN(C(c2cc3cc(C)cc(C)c3[nH]c2=O)c2nnnn2C2CCCCC2)CC1 (configuration not stated),-0.3% (inactive)

row,Compound,inhibition
1,Cc1cc(C(=O)OCC(=O)NCc2ccco2)c(C)n1-c1ccccc1,75.4% (active)
2,Cc1ccc(S(=O)(=O)NC(=O)N2CCCC(C)(C)C2)cc1,-5.4% (inactive)
3,O=C(Nc1ccc2c(c1)nc1n2CCCCC1)c1cc(S(=O)(=O)N2CCOCC2)ccc1Cl,34.5% (active)
4,CC(C)CNC(=O)c1cc(-c2ccc(Br)cc2)on1,1.8% (inactive)
5,O=C(c1cccc(C(=O)N2CCN(c3ccc(F)cc3)CC2)c1)N1CCN(c2ccc(F)cc2)CC1,37.4% (active)
6,O=C(CSc1nnc(-c2ccco2)n1-c1ccccc1)NCCc1ccccc1,0.2% (inactive)
7,CCOC(=O)CSc1nnc(-c2cccc(Br)c2)o1,-6.1% (inactive)
8,CCc1nnc(NC(=O)c2ccc(S(=O)(=O)NC3CCCCC3)cc2)s1,27.4% (inactive)
9,CCOc1ccc(-c2nnc(-c3ccco3)o2)cc1,8.6% (inactive)
10,CCc1nnc(NC(=O)CSc2nnc(-c3ccncc3)n2Cc2ccccc2)s1,-9.3% (inactive)
11,CCC(=O)c1ccc(OCC(O)CN2C(=O)NC(C)(C)C2=O)cc1 (configuration not stated),-6.4% (inactive)
12,CCN(CC)C(=O)CSc1nnc(-c2ccc(S(=O)(=O)NCc3ccccc3Cl)cc2)o1,-7.3% (inactive)
13,Cn1c(=O)cc(SCC(=O)N2CCCC2)c2cc(Cl)ccc21,3.9% (inactive)
14,COc1ccc(OC)c2c1sc(=NC(=O)CN1C(=O)CCC1=O)n2C,1.4% (inactive)
15,O=C(Nc1cc(N2CCOCC2)ncn1)NC1(C(F)(F)F)Oc2ccc(Cl)cc2O1 (configuration not stated),72.6% (active)
16,CS(=O)(=O)N1CCN(C(=O)c2cc3ccccc3oc2=O)CC1,-5.4% (inactive)
17,COc1ccccc1-n1nnnc1S(=O)(=O)Cc1ccc(Cl)cc1,53.4% (active)
18,CCc1ccc(N(CC)c2ncnc3nc[nH]c23)cc1,0.9% (inactive)
19,CCOC(=O)c1c(NC(=O)c2ccc(Br)o2)sc2c1CCCC2,6.2% (inactive)
20,Nc1nnc(SCCN2C(=O)c3ccccc3S2(=O)=O)s1,-1% (inactive)
21,Cc1ccc2nc(-c3ccc(SCC(=O)Nc4cc(C)on4)nc3)[nH]c2c1,-5.8% (inactive)
22,Cn1c(=O)[nH]c(=O)c2c1nc(CN1CCN(c3ccccc3F)CC1)n2CCc1ccccc1,0% (inactive)
23,CCc1nnc(NC(=O)C2CCCN2S(=O)(=O)c2ccccc2)s1 (configuration not stated),2.3% (inactive)
24,C=CCn1c(=N)n(CC(O)COc2ccc(OC)cc2)c2ccccc21 (configuration not stated),-0.5% (inactive)
25,Cn1c(NC(=O)c2ccc3c(c2)OCO3)cc(=O)n(C)c1=O,-10.9% (inactive)

row,Compound,inhibition
1,CN(C)c1nc(N)nc(CSc2nnnn2-c2cccc3ccccc23)n1,66.2% (active)
2,COc1ccc(C(c2nnnn2C2CCCCC2)N2CCN(c3ccccc3F)CC2)cc1 (configuration not stated),-5.7% (inactive)
3,NC(=O)c1ccsc1NC(=O)c1ccco1,-2.4% (inactive)
4,Cc1oc(-c2ccccc2F)nc1CS(=O)(=O)CC(=O)NCCCN(C)C1CCCCC1,5% (inactive)
5,CCOc1ccc(Nc2oc(Cc3ccccc3)nc2C#N)cc1,-0.9% (inactive)
6,CCOc1ccc(Cn2nnc(C(=O)Nc3ccc(OC)cc3OC)c2N)cc1,-5.8% (inactive)
7,Cn1c(CN2CCOCC2)nc2cc(NC(=O)c3ccc(Cl)cc3)ccc21,86.9% (active)
8,Cc1nc2ccc(NC(=O)N3CCC(c4ccccc4)C3)cc2nc1C (configuration not stated),-3.3% (inactive)
9,Nc1c(C(=O)NCc2ccccc2)nnn1Cc1cccc(Cl)c1,83.8% (active)
10,Cc1ccccc1CN1CCN(C(=O)c2cccc(F)c2)CC1,-5% (inactive)
11,CCOc1cccc(-n2nnnc2-c2ccc(OC)cc2)c1,86.8% (active)
12,CCOC(=O)CSC1=C(C#N)C(c2sccc2C)CC(=O)N1 (configuration not stated),93.2% (active)
13,CC(C)Oc1ccc(C(=O)Nc2cc(=O)n(C)c(=O)n2C)cc1,2.6% (inactive)
14,O=C(c1ccccc1)c1cccn1CC(=O)N1CCN(c2ccc(F)cc2)CC1,-0.4% (inactive)
15,COc1cc(C2C(C#N)=C(C)NC3=C2C(=O)CC(C)(C)C3)ccc1O (configuration not stated),5% (inactive)
16,CC1=NC2(CCCc3c2no[n+]3[O-])N(O)C1(C)C (configuration not stated),12.1% (inactive)
17,O=c1c2ccccc2nc(CSc2nnnn2-c2ccccc2)n1-c1ccccc1,-1.7% (inactive)
18,Cc1ccc2[nH]c(=O)c(COC(=O)c3ccccn3)cc2c1,-6.3% (inactive)
19,O=C(O)c1ccc(F)c(S(=O)(=O)Nc2ccccc2)c1,6.8% (inactive)
20,CCN(c1ccccc1)S(=O)(=O)c1ccc(N)cc1,-3.3% (inactive)
21,COc1ccc(N=Cc2c(O)[nH]c3ccccc23)cc1OC,39.2% (active)
22,COc1cc(N=Cc2c(O)[nH]c3ccccc23)cc(OC)c1OC,63% (active)
